Results filed as inconclusive are left out. A call without a number means that no potency is given here. Activity calls are given as the source filed them. Calls come from the whole dose curve; as a rule, active = well fitted curve in the direction sought with a large enough effect; inconclusive = small, poorly fitted or top-dose-only effect, or another doubt; inactive = no such curve, though single readings can be large; an effect the other way counts as inactive or inconclusive.
Experiments:
[1] = qHTS for Inhibitors of the Aldehyde Dehydrogenase Family (ALDH1A2, ALDH1A3, ALDH2, ALDH3A1) (AID 2061307); note: nearly all actives have a fitted effect of over 50% in size; for potency: test system not described further here; potency is the fitted concentration of half-maximal effect
[2] = target: Aldehyde dehydrogenase, mitochondrial (Homo sapiens) (UniProt P05091); experiment: qHTS for Inhibitors of the Aldehyde Dehydrogenase Family (ALDH2) Primary screen (AID 2061308); note: nearly all actives have a fitted effect of over 55% in size
[3] = target: Retinal dehydrogenase 2 (Homo sapiens) (UniProt O94788); experiment: qHTS for Inhibitors of the Aldehyde Dehydrogenase Family (ALDH1A2) Confirmation screens (AID 2061314); note: nearly all actives have a fitted effect of over 65% in size
[4] = target: Retinaldehyde dehydrogenase 3 (Homo sapiens) (UniProt P47895); experiment: qHTS for Inhibitors of the Aldehyde Dehydrogenase Family (ALDH1A3) Primary screen (AID 2061315)
[5] = target: Aldehyde dehydrogenase 1A1 (Homo sapiens) (UniProt P00352); experiment: qHTS for Inhibitors of the Aldehyde Dehydrogenase Family (ALDH1A1) Confirmatory screens (AID 2061316); note: potency is the fitted concentration of half-maximal effect; nearly all actives have a fitted effect of over 65% in size

SMILES	Potency [1]	Potency [2]	Potency [3]	Potency [4]	Potency [5]
COc1ccc(C2=Nn3c(nnc3-c3cc(OC)ccc3OC)SC2)cc1	20 µM (active)	inactive	inactive	inactive	14.2 µM (active)
COc1ccc(C2Nc3ccccc3C(=O)N2CCc2ccccc2)cc1COc1ccc(NC(C)=O)cc1 (stereo not given)	5.65 µM (active)	inactive	–	inactive	–
CNc1oc(-c2c[nH]c3ccccc23)nc1C#N	11.3 µM (active)	inactive	inactive	inactive	–
COc1ccc(C2c3c(ncn(CCN4CCOCC4)c3=N)Oc3ccc4ccccc4c32)cc1OC (stereo not given)	inactive	inactive	–	inactive	–

Source: PubChem BioAssay (NCATS)
